Reference: PubChem BioAssay AID624296 (National Center for Advancing Translational Sciences (NCATS), 2012)
The whole screen tested about 350,000 compounds, of which about 9,900 (2.8%) were called active. Not shown: some 15% with an inconclusive outcome. The list comes from a sample in which actives are over-represented; it also holds similar structures and randomly drawn compounds. Unmarked numbers belong to inactive results. Calls come from the whole dose curve; as a rule, active = well fitted activation curve with a large enough effect; inconclusive = small, poorly fitted or top-dose-only effect; inactive = no such curve, though single readings can be large or run the other way.

Experiment: A quantitative high throughput screen for small molecules that induce DNA re-replication in MCF 10a normal breast cells. For activity, positive = re-replication: % of control where 0% means no effect. Note: nearly all actives have a fitted effect of over 50% in size.
Settings: MCF 10A DNA re-replication, Hoechst nuclear intensity, 48 h; series mostly up to 46.1 µM; activity, positive = re-replication: at the top concentration
Potency is the fitted concentration of half-maximal effect.

Compound | Potency | activity, positive = re-replication [%]
O=C1N[C@H](Cc2c[nH]c3ccccc23)COC(=O)[C@H](Cc2ccc(F)cc2)C/C=C\C[C@H]1CC(=O)N(CCO)Cc1ccccc1 | – | 2.57
CCCOc1ccc(Cn2ccnc2)cc1[N+](=O)[O-] | – | 4.34
Cc1oc2c(F)c(F)c(F)c(F)c2c1S(=O)(=O)Nc1cccc(C(F)(F)F)c1 | 16.4 µM (active) | –
N#CCC(=O)N/N=C/c1cn(Cc2ccc3ccccc3c2)c2ccccc12 | 10.3 µM (active) | –
CCCC(O)(c1ccccc1)C(c1ccccc1)c1ccccn1 (centres undefined) | – | -1.11
Cc1ccc(S(=O)(=O)Oc2ccc(/C=N/NC(=O)c3ccncc3)cc2)cc1 | – | 11
COC(=O)[C@@]1(C)[C@H]2C(=O)N(Cc3ccccc3)C(=O)[C@H]2[C@H]2CN=C(SCC3CC3)N21 | – | 8.44
NC(=O)NCCCC(=O)O | – | 2.9
COC1=CC(=O)OC(c2ccc(OC)cc2)C1 (centres undefined) | – | -48.5
CCOC(=O)N1CCN(CCC(=O)Nc2cc(OC)ccc2OC)CC1 | – | 1.69
O=C(NCCN1CCOCC1)c1ccc(/C=C2\Sc3ccccc3N(Cc3ccc(F)cc3)C2=O)cc1 | 18.4 µM (active) | –
CCOC(=O)CNC(=O)N1c2ccccc2Sc2ccccc21 | – | -0.866
Cc1ccc(CCC(=O)Nc2ncc(Cc3cc(Cl)ccc3Cl)s2)o1 | 1.16 µM (active) | –
CCOc1cc(NC(=O)c2ccccc2C(=O)O)c(OCC)cc1NC(=O)c1ccccc1F | – | 3.86
COc1ccc(OC)c(/C=C/C(=O)OCC(=O)Nc2ccc3c(c2)OCCO3)c1 | 20.6 µM (active) | –
CC(C)(C)c1cnnn1-c1ccc([N+](=O)[O-])cc1 | – | 17
CCCCn1c(=S)[nH]c2ccccc2c1=O | – | 10.2
CC(C)(C)c1ccc(/C=C/C(=O)NC2CCS(=O)(=O)C2)cc1 (centres undefined) | 0.92 µM (active) | –
Cc1occc1-c1nnc(SCC(=O)NC2(C#N)CCCC2)n1C | – | 2.22
CCN(CC(=O)Nc1ccc(OC)cc1)C(=O)CSCc1ccc(C)cc1 | – | 4.68
S=C1SCN(CCN2CCOCC2)CN1Cc1ccccc1 | – | 5.55
CCCCCOc1ccc(CSC2=NCCN2)cc1[N+](=O)[O-] | 20.6 µM (active) | –
CN(C(=O)c1cccc(NC(=O)Cc2ccc(NC(=O)C3CCCN(C(=O)C4CC4)C3)cc2)c1)C1CC1 (centres undefined) | – | -45.3
COc1ccc(-n2c(=S)[nH]c3sc4c(c3c2=O)CCc2ccccc2-4)cc1 | – | -4.02
COc1ccc(CNCCCn2cnc3c(OCc4ccccc4)ncnc32)cc1 | – | 1.64

Compound | Potency | activity, positive = re-replication [%]
c1ccc2c(c1)OC1OC2Oc2ccccc21 | – | -3.33
CN1CCN(c2ccc(NC(=O)c3ccccc3)cc2)CC1 | – | 9.59
CCC(CO)Oc1cc(NC(=O)c2cccc(F)c2)c2ncn(C(C)C)c2c1 (centres undefined) | – | -20.7
CN(CC(=O)Nc1ccc(Cl)c(C(F)(F)F)c1)C(=O)CCC(=O)c1ccccc1 | – | 9.45
Cc1nnc(SCC(=O)N2CCN(c3ccccc3)CC2)n1-c1ccccc1 | – | 8.74
CC1(C)Cc2c(cnn2-c2cccc(F)c2)C(NC(=O)c2cc[n+]([O-])cc2)C1 (centres undefined) | – | -1.98
COc1cccc(CNC(=O)CN2C(=O)NC(Cc3ccccc3)(c3ccccc3)C2=O)c1 (centres undefined) | – | -0.149
Cc1ccc(SCc2c(C(=O)N/N=C/C3CC=CCC3)nnn2-c2nonc2N)cc1 (centres undefined) | – | -2.37
O=C(CN1C(=O)NC2(CCOc3ccccc32)C1=O)NCc1ccc(F)cc1 (centres undefined) | – | 0.67
c1ccc(COc2ccccc2CNCc2cccnc2)cc1 | – | -1.98
COc1ccccc1CCNC(=O)C(=O)NCCC1CCCCN1S(=O)(=O)c1cccs1 (centres undefined) | – | -15.6
O=C(N/N=C/c1coc2ccccc2c1=O)c1cc2ccccc2o1 | – | 17.6
CS(=O)(=O)c1ccc2nc(NC(=O)c3ccc(N4CCCC4=O)cc3)sc2c1 | – | -12.8
CC(=O)n1cc([C@@H]2C=C(C(=O)N3CCN(Cc4ccc5c(c4)OCO5)CC3)O[C@H](OCc3ccc(CO)cc3)C2)c2ccccc21 | 13 µM (active) | –
COC(=O)C1=C(C)N(Cc2ccccc2)C(=NCCCOC(C)C)N[C@H]1c1ccccc1 | – | 27.9
O=C(Nc1ccc(N2CCOCC2)cc1)c1cccc(S(=O)(=O)N2CCOCC2)c1 | – | 4.79
COc1cc(OC)cc(-c2c(-c3ccc(F)cc3)c3cc(-c4ccc5cc[nH]c5c4)ccc3n2C)c1 | – | 3.2
Cc1ccc(N2NC(=O)/C(=C/C=C/c3ccco3)C2=O)cc1C | 23.1 µM (active) | –
Cc1ccc(NC(=O)CCNC(=O)c2ccc([N+](=O)[O-])cc2)cc1S(=O)(=O)N1CCOCC1 | – | 13.8
CN(c1ccccc1)S(=O)(=O)c1ccc(Cl)c(C(=O)OCC(=O)NCc2ccco2)c1 | – | 1.68
Cc1cccc(NC(=O)c2cccc(C(F)(F)F)c2)c1 | – | 0.159
O=c1oc2ccccc2cc1-c1csc(Nc2ccc(O)cc2)n1 | 14.6 µM (active) | –
CC(=O)N1CCc2ccc(N)cc21 | – | -2.27
Cc1ccc(S(=O)(=O)N2CCN(C(=O)COC(=O)/C=C/c3cccc(Cl)c3)CC2)c(C)c1 | – | 2.86
